This is an account of results in PubChem BioAssay AID588453 (National Center for Advancing Translational Sciences (NCATS), 2011).

The whole screen tested about 390,000 compounds, of which about 4,000 (1%) were called active. Entries that show only a call come without a potency. Not shown: some 4% with an inconclusive outcome. The sample holds actives, similar compounds and a random draw of the others, so the mix is not that of the screen. The call rests on the fitted dose curve; in most records, active means well fitted inhibition curve with a large enough effect; inconclusive means small, poorly fitted or top-dose-only effect; inactive means no such curve, though single readings can be large or run the other way.
Potency means the concentration at half of the fitted maximal effect.

The target in this assay is Thioredoxin reductase 1, cytoplasmic (Rattus norvegicus) (UniProt O89049). The experiment in a line: qHTS Assay for Inhibitors of Mammalian Selenoprotein Thioredoxin Reductase 1 (TrxR1): qHTS. Further: nearly all actives have a fitted effect of over 65% in size. To be noted: recombinant rTrxR1, NADPH fluorescence consumption, selenite substrate; series mostly up to 114 µM. Put shortly: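 Rat TrxR1 (90 nM in the dispensed reagent) was pre-reduced with 400 uM NADPH for 5 min at room temperature, then incubated with compound for 15 min. After 400 uM selenite was added, NADPH fluorescence (Ex 340/Em 450 nm) was followed for 8 min.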
Chain of Thioredoxin reductase 1, cytoplasmic (Rattus norvegicus) (O89049 whole entry, looked up): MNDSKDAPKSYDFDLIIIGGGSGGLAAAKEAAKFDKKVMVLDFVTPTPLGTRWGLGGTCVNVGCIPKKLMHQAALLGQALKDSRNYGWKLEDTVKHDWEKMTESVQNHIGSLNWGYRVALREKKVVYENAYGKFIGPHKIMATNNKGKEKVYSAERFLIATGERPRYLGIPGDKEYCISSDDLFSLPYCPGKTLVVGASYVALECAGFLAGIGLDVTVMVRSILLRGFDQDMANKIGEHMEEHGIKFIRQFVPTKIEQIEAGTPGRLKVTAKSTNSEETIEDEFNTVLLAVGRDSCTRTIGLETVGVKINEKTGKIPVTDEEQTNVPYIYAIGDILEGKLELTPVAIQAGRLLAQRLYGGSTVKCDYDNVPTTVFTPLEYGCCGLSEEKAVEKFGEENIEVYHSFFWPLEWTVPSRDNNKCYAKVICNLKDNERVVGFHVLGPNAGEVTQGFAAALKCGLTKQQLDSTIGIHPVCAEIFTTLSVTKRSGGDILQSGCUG
`CN(C)c1ccc(/C=C/c2sc3ccccc3[n+]2C)cc1`: the Potency result was “inactive”. On the same count and under the same terms, to `Cc1ccc(C(=O)COC(=O)C(Cc2c[nH]c3ccccc23)NC(=O)c2ccc(Br)cc2)cc1` (stereo not given) belongs “inactive”; to `CC1=C(C(=O)OCC2CCCCC2)C(c2c(F)cccc2Cl)CC(=O)N1` (stereo not given), “inactive”; to `Cc1cc(-c2n[nH]c(=S)n2-c2ccc(C)c(C)c2)no1`, “inactive”. Still for that read-out and setting: in the case of `O=C(NC(=S)Nc1cccc(-c2ccc(CO)o2)c1)c1cccs1` it was 39.8 µM (active). Regarding `O=C(Nc1nsc(-c2ccccc2)n1)c1ccncc1`, the activity change, negative = inhibition is 12.5% [at 57.1 µM] (inactive). Take `COc1ccc(C(F)(F)F)cc1NC(=O)c1sc2nc(-c3cccs3)ccc2c1N`: the Potency entry was “inactive”. On the same count and under the same terms, in the case of `Clc1ccccc1CSc1nncn2c1cc1occc12` it was “inactive”; in that of `CN(C(=N)N)c1ccc(/C=C2\C=Cc3ccccc32)cc1`, “inactive”. On the same count and under the same terms, in the case of `Cc1cccc(-n2ccnc2SCC(=O)Nc2cc(C(F)(F)F)ccc2Cl)c1` it was “inactive”; in that of `CCOc1ccc(NCCC(=O)c2ccc3c(c2)OCO3)cc1`, 2.24 µM (active). For `Cc1ccc(NC(=O)c2cc(-c3ccc(C)o3)nc3ccccc23)nc1`, the Potency was 14.1 µM (active). Take `COc1ccc(CN2CCNC(=O)C2CC(=O)N(C)Cc2ccccn2)cc1OC` (stereo not given): the Potency result was “inactive”. Consider `O=C(CCS(=O)(=O)c1cc(Br)cc2c1N(C(=O)C1CC1)CC2)Nc1ccc(C(F)(F)F)cc1`, for which the Potency result is “inactive”. As for `Nc1ncnc2nnsc12`, the Potency result is “inactive”.

Regarding `CCOCCCNC(=O)c1c(NC(=O)c2nc(SC)ncc2Cl)sc2c1CCCC2`, the Potency result is “inactive”. For `OC[C@H]1O[C@@H](n2cnc3c(N[C@H]4CC5CCC4C5)ncnc32)[C@H](O)[C@@H]1O` (stereo not given in full), the Potency result is “inactive”. Same read-out and setting: in the case of `CC1(C)C(=O)Nc2ccccc2N1C(=O)COC(=O)Cn1cnc2ccccc2c1=O` it was “inactive”; in that of `COc1ccccc1NC(=O)c1cc(C2CC2)nc2c1c(C)nn2-c1ccc(C)cc1`, “inactive”.

Take `CC1CN(c2cc(=O)n(Cc3ccc(F)cc3)c(=O)[nH]2)CC(C)O1` (stereo not given): the Potency was 10 µM (active). The same measure, in the same setting: in the case of `C=C1CCN(C(CC(C)C)C(=O)N2CCOCC2)S(=O)(=O)c2ccccc21` (stereo not given) it was “inactive”. Still for that read-out and setting: in the case of `COc1ccccc1C(=O)N/C(=C/c1ccco1)C(=O)Nc1ccc(C(=O)O)cc1` it was “inactive”. The same measure, in the same setting: in the case of `Cc1oc(-c2ccccc2)nc1Cn1c(SCc2cccc(C(F)(F)F)c2)nc2cccnc21` it was “inactive”; in that of `Cn1c(=O)oc2cc(S(=O)(=O)CCC(=O)NCCc3ccc(Cl)cc3)ccc21`, “inactive”; in that of `Cc1ccc(-c2nnc(SCC(=O)NCc3ccccc3)nc2-c2ccc(C)cc2)cc1`, “inactive”.
